SMILES strings stand for the structures. This is part of a sample that, as a whole, favours compounds with a hit. Of some 83,000 tested, about 20% had one in any assay.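 For each line, cells grew in 96-well plates with the test compound present at a single concentration for 48 hours.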 A number with no mark means an inactive call. Active and inactive are the calls of the source. The calls were made as follows: active = growth percent below 10; inactive = the rest.

This assay concerns TK-10 renal. Nature of the assay: NCI-60 one-dose screen, 48 h (100 = growth as untreated, 0 = no growth, -100 = all killed). The note with it: 10 µM unless noted.
On to `O=C1C(Cl)=C(NCCCCCCNC2=C(Cl)C(=O)c3ccccc3C2=O)C(=O)c2ccccc21`, for which the growth was 109%.

With `CCCC/C=C/[C@@H]1C[C@H]1CCO`, the growth is 96.4%.

Regarding `C=C(C)[C@@H]1CC[C@]2(CO)CC[C@]3(C)[C@H](CC[C@@H]4[C@@]5(C)CC[C@H](NCO)C(C)(C)[C@@H]5CC[C@]43C)[C@@H]12`, the growth is -64.8% (active).

In the case of `Cc1cccc(/C=C/c2c(C(=O)/C=C/c3ccccc3)c(C)nc3ccccc23)c1`, the growth was -6.55% (active).

Take `Cc1ccc(-c2nc(N3CCCNCC3)c3oc(-c4ccc(C)cc4)nc3n2)cc1`: the growth is -1.53% (active).

Regarding `Cc1sc2nc(NCCc3c[nH]c4ccc(Cl)cc34)[nH]c(=O)c2c1C`, the growth is 63.9%.

In the case of `COc1ccc(OC)c(Nc2nnc(-c3ccc(O)c(OC)c3)o2)c1`, the growth was 14.8%.

As to `COc1ccccc1NC(=O)N=Nc1c(O)[nH]c2ccccc12`, the growth was 118%.

On to `Nc1nc2ccccc2c2c1S(=O)(=O)c1ccc(Cl)cc1C2=O`, for which the growth is 16.6%.

Turning to `Nc1n[nH]c2cccc(C#Cc3cccc(C(=O)Nc4cc(C(F)(F)F)cc(C(F)(F)F)c4)c3)c12`, the growth is 109%.

For `CS(=O)(=O)Nc1cc(-c2ccc3ncnc(Nc4ccc5c(cnn5Cc5ccc(F)cc5)c4)c3c2)cnc1Cl`, the growth is 38.3%.

As to `Fc1cc2c(cc1Cl)N(c1ncnc3ccc(-c4ccc5n[nH]nc5c4)cc13)CC2`, the growth is 46%.

For the molecule `CCN1C(=S)N(c2ccccc2)C2NC(=S)N(/N=C/C=C/c3ccccc3OC)C21` (stereo not given), the growth was 68.6%.

Take `O=c1c2cccc3c(N4CCCC4)ccc(c32)c2nc3ccccc3n12`: the growth is 87.6%.

In the case of `OB1OCc2cc(/C=C/c3cccc(C(F)(F)F)c3)ccc21`, the growth was -19.3% (active).

As to `O=C(/C=C/c1ccccc1)Nc1ncc(Cc2ccccc2Cl)s1`, the growth is 44.6%.

Take `CN(C)CCNC(=O)c1ccc(-c2nc3ccc4[nH]ncc4c3c3c2C2CCC3C2)cc1` (stereo not given): the growth was 83%.

In the case of `COC12C=C/C(=C(/C(=O)OCc3ccncc3)C(=O)CCCCCCCCC3(OC)C=C/C(=C(/C(=O)OCc4ccncc4)C(=O)CCCCCCCC1)O3)O2`, the growth was -45% (active).

Regarding `O=C(/C=C/c1cccc(Cl)c1)c1cccc(OCCCOc2cccc(C(=O)/C=C/c3cccc(Cl)c3)c2)c1`, the growth was 125%.

In the case of `CCn1c(SCC(=O)N/N=C(\C)c2ccc(Cl)cc2)nc2c1c(=O)n(C)c(=O)n2C`, the growth was 125%.

With `Cc1ccc(C[P+](c2ccccc2)(c2ccccc2)c2ccccc2)cc1`, the growth was 30.5%.

As to `Clc1ccc2c(NC3CCC(N4CCOCC4)CC3)ccnc2c1` (stereo not given), the growth was 80.8%.

`Cc1ccc(C2=Nc3c(N)ncnc3NC(c3cccc(Nc4ccnc5cc(C(F)(F)F)ccc45)c3)C2)cc1` (stereo not given): the growth was 64.7%.

For `COc1ccc(-c2noc(C(=O)O)c2-c2cc(OC)c(OC)c(OC)c2)cc1`, the growth is 46.4%.

Regarding `CCOC(=O)c1nn(-c2ccc(S(N)(=O)=O)cc2)c2nc(C)cc(=O)n12`, the growth is 94.7%.

On to `CCSC(SCC)c1ccc(Cl)cc1`, for which the growth was 116%.

Take `CSc1nc2ccccc2cc1/C=C1/C=C(c2ccccc2)NC1=O`: the growth was 123%.

As to `COC1/C=C/OC2(C)Oc3c(C)c(O)c4c(O)c(c(/C=N/Nc5ccc([N+](=O)[O-])cc5[N+](=O)[O-])c(O)c4c3C2=O)NC(=O)C(C)=C/C=C/C(C)C(O)C(C)C(O)C(C)C(OC(C)=O)C1C` (stereo not given), the growth is 25.7%.

As for `O=C1C(Cl)=C(Nc2ccc(S(=O)(=O)N3CCOCC3)cc2)C(=O)c2ccccc21`, the growth was 105%.

Consider `c1csc(-c2ccc(CNc3c4ccccc4nc4ccccc34)cc2)c1`, for which the growth was 65.1%.

As for `Nc1ncc(-c2ccc3ncnc(Nc4cccc(Cl)c4)c3c2)cn1`, the growth is -14.8% (active).

For the molecule `CCOC(=O)C#Cc1c(C(=O)OCC)nnn1Cc1ccc([N+](=O)[O-])cc1`, the growth is -10.9% (active).

For `O=C(CSc1nc2ccc([N+](=O)[O-])cc2[nH]1)Nc1ccc([N+](=O)[O-])cc1`, the growth was 31.8%.

For the molecule `CC(C)(Sc1cc(C(C)(C)C)c(OC(=O)CCCC(=O)O)c(C(C)(C)C)c1)Sc1cc(C(C)(C)C)c(OC(=O)CCCC(=O)O)c(C(C)(C)C)c1`, the growth is 58.6%.

In the case of `O=C(N(c1ccccc1)c1ccccc1)n1cc(I)c2nc(Cl)nc(Cl)c21`, the growth is 86.8%.

On to `NC(=O)CSc1oc(-c2ccccc2)nc1S(=O)(=O)c1ccc(Br)cc1`, for which the growth is 82.1%.

As for `COc1ccc(/C=C/C(=O)c2cc3c(N)c(C(=O)Nc4cccc5ccccc45)sc3nc2C)cc1`, the growth is 94.2%.

Turning to `Nc1ncnc2c1c(-c1cccc(Cl)c1)nn2CC(=O)N1CCOCC1`, the growth was 97%.

For `CC(=O)O[C@H]1CC2CCC3C(CC[C@@]4(C)C3C[C@H]([N+]3(C)CCCCC3)[C@@H]4OC(C)=O)[C@@]2(C)C[C@@H]1N1CCCCC1` (stereo not given in full), the growth is 108%.

In the case of `c1ccc(Cn2cc3c(c2)-c2oncc2CC3)cc1`, the growth is 77.1%.

Source of the values: PubChem BioAssay (NCI).
